Rows were chosen to be rich in hits. Some 3.1% of all compounds tested hit in one or more screens of this group.
ABHD5 PLIN5 PPI = ABHD5-PLIN5 protein interaction inhibition; hit rate 0.78% among 360,000; inhibition, % at 4 µM; Split G. princeps luciferase complementation, luminescence, 4 h; Q00G26+Q8WTS1;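 active means inhibition above the mean inhibition across every tested compound plus 3 SD, cut at about 22% in these data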;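 further: 0% = DMSO only wells and the 100% control is not disclosed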
Target sequence (Q00G26 whole entry, looked up): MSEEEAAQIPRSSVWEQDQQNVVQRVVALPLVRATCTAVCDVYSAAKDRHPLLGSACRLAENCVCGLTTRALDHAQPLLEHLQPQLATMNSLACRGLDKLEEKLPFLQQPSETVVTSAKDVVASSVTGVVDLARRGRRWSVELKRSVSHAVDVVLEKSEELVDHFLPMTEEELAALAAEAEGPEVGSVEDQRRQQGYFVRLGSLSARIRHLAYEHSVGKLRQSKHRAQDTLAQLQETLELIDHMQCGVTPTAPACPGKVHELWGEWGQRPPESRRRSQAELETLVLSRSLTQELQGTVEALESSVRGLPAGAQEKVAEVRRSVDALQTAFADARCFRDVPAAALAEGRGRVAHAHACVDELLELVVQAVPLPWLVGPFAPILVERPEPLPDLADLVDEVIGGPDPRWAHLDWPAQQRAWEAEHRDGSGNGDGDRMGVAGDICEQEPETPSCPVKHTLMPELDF
Target sequence (Q8WTS1 whole entry, looked up): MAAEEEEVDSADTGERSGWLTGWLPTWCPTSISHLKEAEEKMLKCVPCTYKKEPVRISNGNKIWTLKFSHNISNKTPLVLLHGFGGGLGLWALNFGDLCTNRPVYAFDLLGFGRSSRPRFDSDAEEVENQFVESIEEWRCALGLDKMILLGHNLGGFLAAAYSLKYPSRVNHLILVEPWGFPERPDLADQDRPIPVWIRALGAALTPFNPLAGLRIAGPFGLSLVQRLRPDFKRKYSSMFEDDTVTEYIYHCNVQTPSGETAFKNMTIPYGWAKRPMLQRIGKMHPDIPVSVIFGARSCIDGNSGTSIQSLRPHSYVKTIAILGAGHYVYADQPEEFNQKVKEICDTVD
KKLEB cytotox = reduces viability of KKLEB cystic fibrosis airway cells; KKLEB CF airway cells viability, ATPlite luminescence, overnight; stronger effect = lower value; cells stimulated with P. aeruginosa culture filtrate; activity change (cytotoxicity), % at 5 µM; hit rate 0.36% among 360,000; AID 602141;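 active means corrected activity change at or below -50% at 5 µM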
TRPM1 prom inh = inhibitors of MITF-driven TRPM1 promoter in melanoma cells; SK-MEL-5 TRPM1 promoter luciferase, 24 h; hit rate 0.83% among 330,000; inhibition, % at 12.5 µM; AID 488899;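 active means mean inhibition across replicates of 60% or more, whatever share of single replicates reaches that level; inconclusive means some that reach 60%, reason not given; inactive means mean inhibition across replicates below 60%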
HIF-2a block = blocks HIF-2a reporter activity; 786-0 RCC cells HIF-2a reporter, luciferase luminescence, overnight; inhibition, % at 18.8 µM; hit rate 0.72% among 360,000; AID 624352;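 active means inhibition of the luminescence signal of 40% or more relative to plate controls, in a single-dose primary screen at 18.75 µM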
CF NFkB inh = cystic fibrosis NF-kB activation inhibition; KKLEB NF-kB-GFP reporter, PAF-induced, GFP fluorescence overnight; inhibition, % at 5 µM; hit rate 0.86% among 360,000;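 active means at least 50% inhibition at 5 µM, scaled per plate between neutral and stimulator controls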;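 further: PAF is a Pseudomonas aeruginosa culture filtrate used as stimulus; plate controls were PAF-stimulated DMSO wells for no effect and unstimulated DMSO wells for full effect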
Peg3 promoter = reduces Peg3 promoter-driven luciferase expression in HeLa | HeLa PEG-Prom luciferase reporter, luminescence, overnight | inhibition, % at 20 µM | hit rate 1.7% among 360,000;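 active means inhibition of at least 50% at 20 µM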
* = called active by the depositor; u = inconclusive; x = not tested or not shown.

SMILES | ABHD5 PLIN5 PPI | KKLEB cytotox | TRPM1 prom inh | HIF-2a block | CF NFkB inh | Peg3 promoter
CCOc1nc(C)ccc1-c1noc(-c2cccnc2)n1 | 4 | -15 | -32 | -121 | 20 | -106
Cc1ccc(Cl)cc1NC(=O)C1CCCN1S(=O)(=O)c1ccc(-c2ccc(=O)[nH]n2)s1 (centres undefined) | 0 | -13 | 5 | 24 | -4 | -11
COCCNC(=O)C(=O)c1c(-c2ccccc2)[nH]c2ccccc12 | 2 | 5 | 13 | -8 | -8 | -52
CN(C)CCOc1nc(-c2ccccc2)nc2c1oc1ccccc12 | 21 | 0 | 20 | 2 | -67 | 100*
Cc1cc(C)cc(N(CC(=O)NCCSCc2ccccc2)S(C)(=O)=O)c1 | -7 | 13 | 0 | 17 | 2 | 7
COc1ccc(C2=Nn3c(nnc3-c3ccccc3F)SC2)cc1OCC1CC1 | -4 | -44 | 18 | 6 | 38 | 53*
COc1ccc(/C=C2/SC(=O)N(CCC(=O)Nc3ccccc3C(=O)O)C2=S)cc1 | 5 | 26 | -7 | 57* | -2 | -10
CN(C)CCNc1ncnc2c1sc1nc(-c3ccccc3)c3c(c12)CCCC3 | 10 | -5 | 9 | -6 | 8 | 111*
O=C(CN1CCN(c2ccccc2O)CC1)Nc1ccccc1C(=O)NCCc1ccccc1 | -1 | -9 | -31 | -126 | -3 | -19
COc1ccc(-c2csc3ncn(-c4ccccc4)c(=O)c23)cc1OC | 0 | -4 | 6 | 25 | 6 | 15
O=C(/C=C/c1ccc(N2CCCCC2)c([N+](=O)[O-])c1)c1ccc(S(=O)(=O)N2CCCC2)cc1 | 10 | -18 | -2 | 21 | 17 | 55*
CC1CNC(=S)N(c2ccccc2)C1=O (centres undefined) | -1 | -1 | -7 | 6 | -12 | 62*
CN1CCN(C(=O)CCN2C(=O)/C(=C/c3ccccc3Cl)SC2=S)CC1 | 1 | 5 | -3 | 12 | 20 | 59*
Cc1ccc(-c2nn3c(C)nnc3s2)cc1NC(=O)c1ccc(-c2ccc(Cl)cc2Cl)o1 | 10 | -32 | 100* | -1 | 16 | 103*
CCOC(=O)C1CCN(C(=O)c2cccc(S(=O)(=O)N(C)C3CCCCC3)c2)CC1 | 1 | 5 | 7 | -10 | -6 | 12
O=C(O)c1cc2ccccc2c(N=Nc2cccnc2)c1O | -5 | -12 | u | 73* | 18 | 55*
Cc1ccc(NC(=O)C2CCCN2c2nn3c(=O)cc(C)nc3s2)cc1 (centres undefined) | -2 | -3 | -1 | 16 | 6 | -7
Cc1cccc(N(C)S(=O)(=O)c2c(C)noc2C)c1 | -9 | 8 | 3 | 6 | -6 | 6
CCCN(C(=O)COC(=O)CSc1ccc([N+](=O)[O-])cc1)C1CCS(=O)(=O)C1 (centres undefined) | 12 | 17 | -4 | -3 | 14 | -5
CCN(CC)CCNC(=O)c1ccc(NC(=O)c2cccc(S(=O)(=O)N3CCc4ccccc43)c2)cc1 | 10 | -18 | 58 | 11 | 6 | 77*
CCc1cccc(CC)c1NC(=O)COC(=O)c1cccc(S(=O)(=O)N2CCc3ccccc3C2)c1 | 3 | 3 | -7 | 7 | -1 | -2
CC1=C(SCc2ccccc2)C(=O)c2ccccc2C1=O | -10 | -44 | 70* | 29 | 89* | 85*
CN1CCCC(CN2c3ccccc3Sc3ccccc32)C1 (centres undefined) | 11 | 0 | -19 | -4 | 8 | -10
C[C@@H]1CN([C@@H](C)CO)C(=O)CCCn2nncc2CO[C@H]1CN(C)C(=O)OCc1ccccc1 | -6 | -6 | x | 4 | 19 | -2
Cc1ccc(C)c(N2CCN(C(=O)c3ccc4nc(-c5ccco5)c(-c5ccco5)nc4c3)CC2)c1 | 19 | -22 | -2 | 15 | 30 | 34
SMILES | ABHD5 PLIN5 PPI | KKLEB cytotox | TRPM1 prom inh | HIF-2a block | CF NFkB inh | Peg3 promoter
Cc1ccc(C(O)(C(=O)NNc2ccccn2)c2ccc(C)cc2)cc1 | -3 | -9 | 10 | 24 | -13 | 16
O=C(C1CCC(CNS(=O)(=O)c2cccs2)CC1)N1CCN(c2ccc(Cl)cc2)CC1 (centres undefined) | 0 | 0 | 69* | 21 | 1 | 8
CC(=O)[C@@]1(O)Cc2c(O)c3c(c(O)c2[C@H](O[C@H]2C[C@H](N)[C@H](O)[C@H](C)O2)C1)C(=O)c1ccccc1C3=O | -9 | -53* | x | 38 | -28 | 99*
COc1ccccc1N1CCN(C(=O)c2ccc3nc(-c4ccco4)c(-c4ccco4)nc3c2)CC1 | 13 | -36 | 8 | 0 | 17 | 52*
O=C(Nc1ccc(NC(=O)c2ccc3c(c2)OCCO3)cc1)c1ccccc1 | -2 | -4 | 0 | -33 | 5 | 100*
CNC(=O)OCc1nc(SSC(C)(C)C)n(C)c1COC(=O)NC | -4 | -75* | 58 | -20 | 78* | 94*
N#Cc1cccc2c1-c1ccccc1/C2=N/NC(N)=O | 9 | 10 | 3 | 30 | -101 | 52*
COCCn1nnnc1CN(Cc1ccco1)Cc1cc2cc3c(cc2[nH]c1=O)OCO3 | 22* | 4 | 13 | 7 | 0 | 0
COC(=O)c1cc([N+](=O)[O-])c(-n2cncn2)c([N+](=O)[O-])c1 | 6 | -2 | 34 | 30 | 0 | 94*
ClC1=C(Cl)C(Cl)=C(Cl)C1=C/C=C/c1ccccc1 | -7 | -94* | 92* | -18 | 91* | 107*
COc1ccc(-c2csc(N(Cc3ccccc3)C(=O)COc3ccc(Cl)cc3)n2)cc1 | 2 | -26 | 2 | 8 | 20 | 70*
COc1ccccc1N1CCN(Cc2cnc3ccc(Cl)cn23)CC1 | -9 | 12 | 7 | 20 | -2 | 19
C=CCNc1nnc(SC2CC(=O)N(c3ccc(OCCC)cc3)C2=O)s1 (centres undefined) | 10 | 2 | -9 | -42 | 0 | 104*
Nc1ncnc2oc(-c3ccco3)c(-c3ccco3)c12 | 19 | -23 | 10 | -16 | 53* | 40
Cc1ccc(-n2c(C)cc(C(=O)COC(=O)c3ccc[nH]c3=O)c2C)cc1C | 2 | 0 | -1 | 7 | 3 | -221
COc1ccc(-c2sc3cc4c(cc3c2-c2ccc(OCCN3CCCCC3)cc2)OCO4)cc1 | -5 | -78* | 19 | 11 | 72* | 90*
Cc1cc2nc(C3CCN(C(=S)NCCCOC(C)C)CC3)[nH]c2cc1C | -2 | -1 | 10 | 8 | 9 | 11
NC(=O)N/N=C1\c2ccccc2-c2c(C(N)=O)cccc21 | 4 | 0 | x | 15 | -36 | -2
CCOC(=O)C1=C(O)c2ccccc2C(=O)/C1=C\c1ccc(C)cc1 | 21 | 5 | 50 | -63 | 7 | 75*

Screens (PubChem BioAssay)
